# A number with no mark means an inactive call. Active and inactive are the calls of the source. No stated cut-off is given here; in the data, active means fold change permeability below about 0.7 or above about 1.3; inactive means in between.
# Assay: modulators of brain endothelial barrier permeability, primary screen, cell-based, FITC-avidin fluorescence, HTS (AID 1963498); further: test concentration not given here
# Settings: actives lie on both sides
row,SMILES,fold change permeability
1,CN(C)CC(O)Cn1c2ccc(Br)cc2c2cc(Br)ccc21 (stereo not given),1.5 (active)
2,C[C@@H](O[C@H]1OCCN(Cc2n[nH]c(=O)[nH]2)[C@H]1c1ccc(F)cc1)c1cc(C(F)(F)F)cc(C(F)(F)F)c1,1.4 (active)
3,O=C(O)CSCC(=O)NC1CCSC1=O (stereo not given),1.7 (active)
4,COc1ccccc1OCCNCC(O)COc1cccc2[nH]c3ccccc3c12 (stereo not given),1.7 (active)
5,CN(C)CC/C=C1/c2ccccc2Sc2ccc(Cl)cc21,1.1
6,N#Cc1cc2nc(O)c(O)nc2cc1[N+](=O)[O-],1.2
7,OC[C@H]1O[C@@H](n2cnc3c(NC4CCCCC4)ncnc32)[C@H](O)[C@@H]1O,1.2
8,c1ccc2c(c1)CCCC2C1=NCCN1 (stereo not given),0.7 (active)
9,CCN[C@H]1CN(CCCOC)S(=O)(=O)c2sc(S(N)(=O)=O)cc21,1.5 (active)
10,CC(C)C[C@H](NC(=O)[C@@H](O)[C@H](N)Cc1ccccc1)C(=O)O,1
11,O=C(O)CCCCCCCC(=O)O,1.2
12,CCCCN(Cc1ccccc1)C(=O)c1ccc(S(=O)(=O)Nc2ccccc2)cc1,1.8 (active)
13,O=[N+]([O-])c1ccc(CNc2nc(NCc3cccc(C(F)(F)F)c3)nc3nc[nH]c23)cc1,1.3 (active)
14,C[C@H]1C[C@H]2[C@@H]3CCC4=CC(=O)C=C[C@]4(C)[C@@]3(Cl)[C@@H](O)C[C@]2(C)[C@@]1(O)C(=O)CO,1.2
15,O=C(c1ccccc1)c1ccc2n1CCC2C(=O)O (stereo not given),2 (active)
16,CN1CC(=O)NC1=NC(=O)Nc1cccc(Cl)c1,0.7 (active)
17,C[C@H]1CC(=O)Nc2cc(C(=O)NCCC3CC3)ccc2N1C(=O)N1CC2CC2C1 (stereo not given in full),1.1
18,O=C(O)c1cc(=O)c2ccccc2[nH]1,1.6 (active)
19,O=C(/C=C/c1ccc(O)c(O)c1)OCCc1ccccc1,1
20,CCCC(CCC)C(=O)O,1.1

row,SMILES,fold change permeability
1,O=C(COc1ccc(Cl)cc1)NC1CCC(NC(=O)COc2ccc(Cl)cc2)CC1 (stereo not given),0.9
2,Cc1nc2ccccn2c(=O)c1CCN1CCC(C(=O)c2ccc(F)cc2)CC1,1.1
3,O=C(c1ccc(Br)cc1)N1CC2C3CCC(O3)C2C1 (stereo not given),1.2
4,CNCCCC12CCC(c3ccccc31)c1ccccc12,0.9
5,Nn1nnc2ccccc21,0.9
6,O=C(O)COc1ccc(C(=O)c2cccs2)c(Cl)c1Cl,1.4 (active)
7,Cc1ccc(S(=O)(=O)NC(=O)NN2CCCCCC2)cc1,1
8,COc1ccccc1N1CCN(CC(O)COc2cccc3ccccc23)CC1 (stereo not given),0.8
9,C[C@]12C=CC(=O)C=C1CC[C@@H]1C2=CC[C@]2(C)[C@@H](C(=O)CN3CCN(c4cc(N5CCCC5)nc(N5CCCC5)n4)CC3)CC[C@@H]12,1.4 (active)
10,NS(=O)(=O)c1cccc2c1c([N+](=O)[O-])cc1nc(O)c(O)nc12,0.9
11,CC[C@H](NC(=O)c1c(C)c(-c2ccccc2)nc2ccccc12)c1ccccc1,1
12,NC(=Nc1ccccc1)NC(=O)c1nc(Cl)c(N)nc1N,1.2
13,C=C1CCN([C@H](C)[C@](O)(Cn2cncn2)c2ccc(F)cc2F)CC1,1.4 (active)
14,CN1CC[C@]2(CCN3CCc4c(oc5ccccc45)[C@@H]3C2)N(C)C1=O,1.1
15,CNS(=O)(=O)CCc1ccc2[nH]cc(C3CCN(C)CC3)c2c1,1
16,CC(=O)NCCc1c[nH]c2ccc(O)cc12,1.1
17,C[C@H](NCCc1ccc(O)cc1)[C@H](O)c1ccc(O)cc1,0.7 (active)
18,COc1ccc2c(c1)c(CC(=O)O)c(C)n2Cc1ccc(Cl)cc1,1
19,CCOC(=O)C1=C(C)NC(C)=C(C(=O)OC)C1c1cccc([N+](=O)[O-])c1 (stereo not given),0.8
20,Cc1cc(C(=O)N2Cc3cnn(C)c3Nc3ccccc32)ccc1CNC(=O)N1CCN(Cc2cc(O)cc(O)c2)CC1,1.2

# Source: PubChem BioAssay
